# Bioassay records from PubChem.
# Keap1-Nrf2 PPI = disrupts human Keap1 binding to Nrf2 peptide | Q14145 | Keap1 Kelch-Nrf2 peptide fluorescence polarization, 1536-well | inhibition, % at 9.4 µM | 340,000 tested, 0.15% active | AID 504523; in the data active means inhibition above about 12%; inconclusive means no clear call, values can overlap the other calls; inactive means below about 7.3%;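 further: human Keap1 Kelch domain with fluorescein labeled Nrf2 9mer peptide probe; 0% = neutral control wells and 100% = peptide positive control; higher means more block of Keap1 binding to Nrf2 peptide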
# Target sequence (Q14145 whole entry, looked up, the tested form may be a part): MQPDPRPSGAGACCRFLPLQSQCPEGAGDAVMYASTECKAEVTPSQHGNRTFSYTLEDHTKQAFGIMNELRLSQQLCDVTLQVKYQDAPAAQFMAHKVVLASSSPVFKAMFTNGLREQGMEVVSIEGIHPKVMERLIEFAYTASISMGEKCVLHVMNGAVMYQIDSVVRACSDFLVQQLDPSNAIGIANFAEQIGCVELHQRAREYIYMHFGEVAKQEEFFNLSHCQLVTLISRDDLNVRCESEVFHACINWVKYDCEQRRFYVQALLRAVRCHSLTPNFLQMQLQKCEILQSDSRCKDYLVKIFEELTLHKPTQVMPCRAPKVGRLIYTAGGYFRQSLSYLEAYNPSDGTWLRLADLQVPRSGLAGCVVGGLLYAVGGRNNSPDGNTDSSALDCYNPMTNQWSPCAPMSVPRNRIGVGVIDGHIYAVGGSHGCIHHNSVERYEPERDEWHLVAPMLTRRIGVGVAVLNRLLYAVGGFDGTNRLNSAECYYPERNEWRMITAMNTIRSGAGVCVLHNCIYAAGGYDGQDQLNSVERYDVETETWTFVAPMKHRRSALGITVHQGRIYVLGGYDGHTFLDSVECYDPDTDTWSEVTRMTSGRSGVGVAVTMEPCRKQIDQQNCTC
# RTF Ca sens act = increases calcium sensitivity of human cardiac regulated thin filaments; IANBD-labeled TnC RTF fluorescence at EC20 calcium; 0% EC20 calcium, 100% full calcium; P19429+P45379; 340,000 tested, 0.24% active; activation, % at 7.2 µM;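 active means activation above the mean over all tested compounds plus 3 SD, cut at about 30% in these data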;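 further: rise in fluorescence read as greater calcium sensitivity of cardiac thin filaments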
# LANA DNA inh = KSHV C-LANA DNA binding inhibition; MBP-C-LANA/FAM-LBS DNA binding, fluorescence polarization; inhibition, % at 9 µM; 340,000 tested, 0.078% active;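 active means highest replicate inhibition at or above 60% at 9 µM, even if other replicates fall short; inactive means all replicates below 60% inhibition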;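 further: 0% = neutral control wells and 100% = 4 µM acridine orange control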
# E coli Lon inh = E. coli protease La inhibition; purified E. coli Lon protease, fluorescence polarization; inhibition, % at 7.94 µM; 360,000 tested, 0.42% active; AID 602123; in the data active means inhibition above about 13%, passing the limit was not always enough;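 further: 0% = enzyme with probe and DMSO and 100% = no enzyme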
# EBV gp42 inh = blocks Epstein-Barr virus glycoprotein 42 binding; Q1HVG2; Fluorescence polarization binding assay, mP read-out; inhibition, % (tested at 21.74 µM); 220,000 tested, 0.42% active; in the data active means inhibition above about 50%
# RTF Ca sens inh = cardiac RTF calcium desensitization; IANBD-labeled cardiac RTF, Ca2+ fluorescence; P19429+P45379; AID 493244; 340,000 tested, 0.12% active; inhibition, % at 7.15 µM;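 active means inhibition above the mean inhibition of all tested compounds plus 3 SD, cut at about 17% in these data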;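 further: assay run at fixed EC70 calcium of 1.6 mM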
# E coli Lon conf = E. coli Lon inhibition confirmation; shares compounds with E coli Lon inh; purified E. coli Lon, fluorescence polarization; inhibition, % at 7.94 µM; 1,400 tested, 31% active; in the data active means inhibition above about 16%;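 further: 0% = enzyme with probe and DMSO and 100% = no enzyme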
# * = called active by the depositor; ? = inconclusive; . = not tested or not shown. The list is not random: actives were taken first. Their share in the collection is about 0.98%.
SMILES,Keap1-Nrf2 PPI,RTF Ca sens act,LANA DNA inh,E coli Lon inh,EBV gp42 inh,RTF Ca sens inh,E coli Lon conf
Cc1cccc(C)c1NC(=O)c1csc([C@@H]2O[C@H](CO)[C@H](O)[C@H](O)[C@H]2O)n1,.,.,.,-3,.,.,.
CSCc1ccc(C(=O)OCc2nc3ccccc3s2)o1,-11,-2,-5,-8,.,-7,.
Cc1cc(C(=O)COC(=O)COc2ccccc2C#N)c(C)n1CC1CCCO1 (configuration not stated),-3,0,-2,-3,.,-6,.
O=C(COC(=O)CNS(=O)(=O)c1c(F)cccc1F)NC(=O)NC1CCCCC1,0,-3,1,27*,.,3,-8
O=C(c1[nH]ncc1-c1ccccc1)C1CO1 (configuration not stated),1,12,-2,50*,-14,-13,21*
CCN(CC)c1ccc2cc(C(N)=O)c(=N)oc2c1,-209,.,-4,-92,-131,.,.
O=C(CN1C(=O)c2ccccc2C1=O)c1ccccc1,-2,2,3,-4,-15,-4,.
CCN(CC)c1ccc(C2C(C(=O)OC)=C(C)NC(C)=C2C(=O)OC)cc1,-1,-5,-1,-5,-9,0,.
Cn1nc(N)c2c(-c3ccc(Cl)cc3)c(C#N)c(N)nc21,1,11,-1,0,-19,-1,.
OC(CN1CCCCC1)c1ccc2c3c(cccc13)CC2 (configuration not stated),1,-1,3,70*,.,0,3
CCN(C(=O)COC(=O)CC(C)c1ccccc1)c1c(N)n(Cc2ccccc2)c(=O)[nH]c1=O (configuration not stated),-4,-7,-1,5,.,3,.
CC1(C)CC(=O)C(C=Nc2ccc(O)c(N=CC3=C(O)CC(C)(C)CC3=O)c2)=C(O)C1,-2,6,-1,-31,-3,-13,.
Cc1cc(NS(=O)(=O)c2ccc(NC(=O)c3ccccc3C)cc2)no1,-7,-9,1,5,.,-7,.
CC(c1cccnc1)N(CCN(C)C)C(=O)Nc1ccc(Cl)cc1 (configuration not stated),-5,7,2,15*,-17,-2,-2
Cc1ccc(C(=O)ONc2ccc(N=O)cc2)cc1,-4,1,2,-1,-11,-7,.
CC(C)(C)c1ccc(C(=O)Nc2cccc3ncccc23)cc1,5,26,23,44*,.,-28,44*
OCCN1CCN(CC(O)COCCOc2ccc(Br)cc2)CC1 (configuration not stated),-3,3,-1,69*,3,-3,-2
CN=c1scc(-c2cccs2)n1/N=C/c1ccc(O)c(O)c1O,-5,-5,0,28*,2,10,14
Cc1ccc2oc(=O)c(/C=C(\O)c3cccs3)nc2c1,1,5,15,-1,-79,1,.
Cc1cccc(OCc2nnc(SCC(=O)NCc3ccc4c(c3)OCO4)o2)c1,.,.,.,6,.,.,.
CCOc1ccccc1N1CCN(Cc2ccc(Br)s2)CC1,1,1,1,28*,-23,-4,11
COc1ccc(OCCNC(=O)c2ccc3nc(C)c(N(C)C(=O)CCc4ccccc4)n3c2)cc1,.,.,.,-2,.,.,.
OCCNc1c2ccccc2nc2c(F)c(F)c(F)c(F)c12,-8,6,2,1,29,-29,.
CCCCC1=CC2=C(c3ccco3)C(=O)C(C)(OC(=O)c3ccc(OC)cc3)C(=O)C2=CN1CCc1ccccn1 (configuration not stated),-5,17,1,37*,46,-20,-18
c1ccc2c(c1)CCN(C1=Nc3cccc4cccc1c34)C2,1,0,2,35*,41,-5,106*
SMILES,Keap1-Nrf2 PPI,RTF Ca sens act,LANA DNA inh,E coli Lon inh,EBV gp42 inh,RTF Ca sens inh,E coli Lon conf
Cc1cc(S(=O)(=O)Nc2nc(CN3CCOCC3)nc3sc4c(c23)CCC4)ccc1F,-6,6,1,-9,.,-2,.
Cn1c(=O)[nH]c(=O)c2c1nc(NCc1ccccc1)n2Cc1ccc(F)cc1,3,-10,-2,6,.,-1,.
Cn1nc(C(C)(C)C)cc1NC(=O)C1(C)CCN1C(=O)c1ccccc1CCc1ccccc1 (configuration not stated),.,.,.,-8,.,.,.
COc1cc2c(cc1OC)C(c1cc(OC)c(OC)c(OC)c1)C1(O)C(=O)OCC1(O)C2 (configuration not stated),-5,-3,3,-6,.,-2,.
Cn1nc([N+](=O)[O-])c(C(C#N)c2ccccn2)c(Cl)c1=O (configuration not stated),2,16,2,17*,-3,-8,12
O=C(C/C=N\OCc1ccc([N+](=O)[O-])cc1)Nc1ccc(Br)cc1,-3,-3,0,17*,15,-3,-2
COc1ccc(CNC(=O)c2ccc(CS(=O)Cc3ccc(Cl)cc3)o2)cc1 (configuration not stated),-1,-2,1,2,.,3,.
COC(=O)Cn1cnc2c(oc3ccccc32)c1=O,2,-5,0,22*,.,-8,-2
CN(C)c1cccc(C(=O)NCc2ccccc2Cl)c1,-2,-3,1,68*,-5,6,-2
CC(=O)Nc1ccc(NC(=O)C(C)OC(=O)c2ccc(S(=O)(=O)N3CCCCC3)cc2)cc1 (configuration not stated),4,-3,-2,67*,.,3,5
O=C(O)c1ccc(/C=C2/SC(=S)N(Cc3ccccc3)C2=O)cc1,3,-2,-1,3,.,-11,.
COc1cc(C)c2c(c1C=O)Oc1c(c(C)c(O)c3c1C(O)OC3=O)OC2=O (configuration not stated),4,-4,9,57*,-15,-1,16*
COc1ccc(CNS(=O)(=O)CCNC(=O)c2cccc(OC)c2)cc1,1,-4,0,5,.,-2,.
CC(C)c1ccc(/C=C2\Oc3c(ccc(O)c3CN3CCN(C)CC3)C2=O)cc1,-16,22,12,-83,-28,-46,.
CN(C)CCCn1c(=S)[nH]c2ccccc2c1=O,-21,7,1,-1,-8,12,.
COc1ccccc1C#Cc1cnc2c(c1)C(=O)N([C@H](C)CO)C[C@H](C)[C@@H](CN(C)S(=O)(=O)c1cn(C)cn1)O2,.,.,.,2,.,.,.
N#Cc1ccc(CC(=O)c2ccccc2)[nH]c1=O,-1,-4,7,25*,.,-3,-98
COc1cc2cc(CCCOC(=O)c3cccc(Br)c3)oc(=O)c2cc1OC,0,-2,0,8,.,-1,.
